# Laboratory results taken from PubChem BioAssay (NCI).
# The panel holds about 83,000 compounds, 20% with a hit somewhere; the sample as a whole holds those more often.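 For each line, cells grew in 96-well plates with the test compound present at a single concentration for 48 hours.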 A number with no mark means an inactive call. Activity calls are given as the source filed them. How the source made its calls: active means growth percent below 10; inactive means the rest.
# Key:
# Test in all cases: NCI-60 one-dose screen, 48 h (100 = growth as untreated, 0 = no growth, -100 = all killed)
# Conditions in all cases: 10 µM unless noted
# T-47D breast = system: T-47D breast
# BT-549 breast = system: BT-549 breast
# MDA-MB-435 melanoma = system: MDA-MB-435 melanoma
# SW-620 colon = system: SW-620 colon
# MCF7 breast = system: MCF7 breast
# HCT-116 colon = system: HCT-116 colon
# HCC-2998 colon = system: HCC-2998 colon
# KM12 colon = system: KM12 colon
SMILES,growth (T-47D breast),growth (BT-549 breast),growth (MDA-MB-435 melanoma),growth (SW-620 colon) [%],growth (MCF7 breast),growth (HCT-116 colon),growth (HCC-2998 colon) [%],growth (KM12 colon)
NCCNc1nc2ccccc2c2c(=O)c3cccc(F)c3sc12,70.7%,98.5%,58.5%,17.7,45.1%,15.1%,15.5,34.3%
COc1cc(/C=N/NC(=O)c2ccc(C)nc2)cc(OC)c1OC,104%,105%,109%,95.6,103%,110%,106,97.8%
COc1ccc2nc(NC(=O)c3cccnc3Nc3ccc(S(N)(=O)=O)cc3)sc2c1,84.6%,84.7%,91.5%,109,110%,93.5%,114,97.8%
O=C(Cc1ccc(F)c(Cl)c1)Nc1cc(C2(C(F)(F)F)CC2)nn1CC1CCCCC1,-0.285% (active),5.11% (active),3.02% (active),12.6,-0.278% (active),5.8% (active),14.9,0.921% (active)
COc1ccc(-c2nnc(COc3ccc(Cl)cc3Cl)o2)cc1OC,-10.5% (active),80.1%,48.4%,40.6,32.9%,34.3%,95,58.9%
O=C(Oc1cccc2ccccc12)Oc1cccc2ccccc12,95.1%,98.9%,115%,110,107%,107%,105,97.3%
CC1Cc2c(ncn3c(-c4ccc(F)cc4)nnc23)N(C)c2ccccc21 (configuration not stated),35.1%,80.1%,59.2%,36.2,52.2%,86%,80.3,72.2%
COc1cc2oc(-c3ccc(O)cc3)cc(=O)c2c(O)c1-c1c(OC)cc(O)c2c(=O)cc(-c3ccc(O)cc3)oc12,82.8%,46.7%,1.08% (active),25.2,38%,20.5%,72.5,43.4%
N[C@@H](Cc1ccccc1)[C@@H](O)C(=O)NCc1ccc(F)cc1,113%,105%,101%,103,94.9%,96.1%,113,102%
COc1ccn2c(C(C)=O)cc(C(=O)c3ccc4c(c3)Sc3ccccc3N4)c2c1,57.4%,55.6%,-32.9% (active),23.4,20.9%,1.38% (active),21.2,7.27% (active)
O=C1CSC(c2c(Cl)cccc2Cl)N1c1nc(Cl)cc(=O)[nH]1 (configuration not stated),104%,228%,111%,102,107%,103%,102,112%
COc1ccc(C(=O)C[C@]2(O)C(=O)Nc3c(Cl)ccc(Cl)c32)cc1,29.9%,49.8%,-40.9% (active),21.4,19.7%,17%,23.1,47.6%
NC(=O)Nc1ccc2ncnc(Nc3ccc(Cl)cc3)c2c1,61.6%,92.4%,97.8%,99.1,86.5%,96.4%,97.9,98.5%
COc1ccc2c(c1)C(C)Cc1c(ncnc1-n1c(C)nc3ccccc31)N2C (configuration not stated),36.6%,51.7%,-30.7% (active),12,15.4%,36.3%,41.3,28.7%
